# Data as given in PubChem BioAssay (EPA / NIEHS).
# Results filed as inconclusive are left out. Activity calls are given as the source filed them. How the source made its calls: active means hit-call score of the fitted dose curve at least 0.9, where 1 is the maximum; inconclusive means response in the unintended direction; inactive means score below 0.9.
# Read-out: Cytochrome P450 3A4 (Homo sapiens) (UniProt P08684)
# Assay: CLD_CYP3A4_6hr: CellzDirect (CLD) Gene Expression Assay for xenobiotic metabolism (CYP3A4) at 6 hours (AID 2283680)
# Procedure: CLD_6hr is a cell-based, multiplexed-readout assay that uses hepatocyte, a human liver primary cell, with measurements taken at 6 hours after chemical dosing in a 96-well plate.CLD_CYP3A4_6hr is one of 16 assay component(s) measured or calculated from the CLD_6hr assay. It is designed to make measurements of mRNA induction, a form of inducible reporter, as detected with chemiluminescence signals by Quantitative Nuclease Protection Assay (qNPA) technology.Data from the assay component CLD_CYP3A4_6hr was analyzed at the endpoint, CLD_CYP3A4_6hr, in the positive analysis fitting direction relative to DMSO as the negative control and baseline of activity. Using a type of inducible reporter, gain-of-signal activity can be used to understand changes in the reporter gene as they relate to the gene CYP3A4. Furthermore, this assay endpoint can be referred to as a primary readout. To generalize the intended target to other relatable targets, this assay endpoint is annotated to the cyp intended target family, where subfamily is xenobiotic metabolism.
# Human hepatocyte cultures were treated daily for two consecutive days with fresh dosing solutions containing appropriate concentrations of the 320 ToxCast chemicals (chemical identities were blinded to CellzDirect and other ToxCast collaborators), vehicle control (0.2% DMSO), and positive control inducers as summarized in Table 1. Due to the large number of treatment groups and chemicals examined, the ToxCast chemicals were divided into two groups (spanning two independent cultures of hepatocytes from separate donor preparations (Hu778: ToxCast plates 1 and 2; Hu776: ToxCast plates 3 and 4). Each preparation of human hepatocyte cultures was treated with respective vehicle control, medium only control, set of six positive controls/reference chemicals for the five hepatic receptor pathways, and a subset of eight of the ToxCast chemicals (indoxacarb, pyrithiobac-sodium, norflurazon, cyhalofop-butyl, methomyl, thiram, acetochlor, and propiconazole). These replicate data, coupled with internal replicates designed within the blinded ToxCast chemical library, provided additional data to evaluate interindividual differences between hepatocyte preparations and their potential impact on chemical profiles.Cell morphology and integrity were evaluated using phase-contrast microscopy as an indicator of hepatocyte cell health (Tyson & Green, 1987). Cultures for each treatment group (i.e., media, vehicle [0.2% DMSO], positive control inducers [multiple concentrations], and the ToxCast chemicals [multiple concentrations]) were observed and cell morphology was assessed relative to vehicle control cultures at each harvest time point (0, 6, 24, or 48 h). […] Images were evaluated at the conclusion of the study to assess changes in cell integrity and account for the effects of chemical exposure on uncharacteristic changes in concentration-dependent gene expression profiles. The results from these determinations of apparent cytotoxicity were annotated (yes/no) alongside the corresponding qNPA data for reference.At the conclusion of each treatment period, hepatocyte cultures (96-well) were washed with 1 volume of HBSS, lysed by addition of 25 ul ArrayPlate lysis buffer (HTG, Tucson, AZ), and 70 ul/well of Denaturation Oil, denatured by incubation at 95C for 10 min, and frozen at approximately -70C until analysis by nuclease protection assay (qNPA) (Roberts et al., 2007). For qNPA analysis, cell lysates were thawed at 50C for approximately 30 min, qNPA probes were added, and samples were incubated at 95C for 10 min to begin the detection process by denaturing the target RNA, dissociating the duplexes and secondary structure hybridization. At the conclusion of the hybridization period, S1 nuclease reagent was added to each sample to digest all nonprotected nucleotides at 50C for 60-90 min. […]
# Sequence of Cytochrome P450 3A4 (Homo sapiens) (P08684 whole entry, looked up): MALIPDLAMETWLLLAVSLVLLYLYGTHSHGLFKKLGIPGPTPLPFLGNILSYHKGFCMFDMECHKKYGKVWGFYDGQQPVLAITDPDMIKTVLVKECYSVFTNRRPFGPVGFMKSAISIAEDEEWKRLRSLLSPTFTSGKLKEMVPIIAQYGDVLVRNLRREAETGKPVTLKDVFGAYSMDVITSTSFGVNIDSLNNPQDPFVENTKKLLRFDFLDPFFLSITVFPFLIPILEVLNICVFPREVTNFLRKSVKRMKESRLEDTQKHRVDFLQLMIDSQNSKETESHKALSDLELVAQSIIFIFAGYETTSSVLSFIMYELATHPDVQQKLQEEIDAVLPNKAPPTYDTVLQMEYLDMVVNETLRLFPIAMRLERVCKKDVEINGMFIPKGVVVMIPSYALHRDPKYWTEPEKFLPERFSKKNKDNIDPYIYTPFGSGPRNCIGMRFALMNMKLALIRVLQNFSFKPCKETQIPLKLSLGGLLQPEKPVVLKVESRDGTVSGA
SMILES,outcome,AC50
O=C(O)C1(C(=O)Nc2ccc(Cl)cc2Cl)CC1,inactive,–
CCCCC(CC)COC(=O)c1ccccc1C(=O)O (stereo unspecified),inactive,–
COC(=O)CSc1cc(N=c2sc(=O)n3n2CCCC3)c(F)cc1Cl,–,1300 nM (active)
CCCCCCC(C)OC(=O)COc1nc(F)c(Cl)c(N)c1Cl (stereo unspecified),inactive,–
CCCCC(CC)CN1C(=O)C2C3C=CC(C3)C2C1=O (stereo unspecified),inactive,–
COCCO,inactive,–
CC1(C)C(C=C(Cl)Cl)C1C(=O)OCc1cccc(Oc2ccccc2)c1 (stereo unspecified),inactive,–
S=C(S)NCCNC(=S)S.[Mn+2].[S-]C([S-])=NCCN=C([S-])[S-].[Zn+2],–,3970 nM (active)
Cc1nn(C)c(Oc2ccccc2)c1C=NOCc1ccc(C(=O)OC(C)(C)C)cc1,inactive,–
COC(=O)c1ccc(I)cc1S(=O)(=O)NC(=O)Nc1nc(C)nc(OC)n1,–,348 nM (active)
CCN(Cc1c(F)cccc1Cl)c1c([N+](=O)[O-])cc(C(F)(F)F)cc1[N+](=O)[O-],–,1900 nM (active)
CC(C)(c1ccc(O)cc1)c1ccc(O)cc1,inactive,–
CCNc1nc(N)nc(Cl)n1,inactive,–
CCCOC(=O)NCCCN(C)C,inactive,–
CCCN(CCC)c1c([N+](=O)[O-])cc(C(F)(F)F)c(N)c1[N+](=O)[O-],inactive,–
COc1c(Cl)ccc(Cl)c1C(=O)O,inactive,–

SMILES,outcome,AC50
COC(=O)c1c(Cl)nn(C)c1S(=O)(=O)NC(=O)Nc1nc(OC)cc(OC)n1,inactive,–
CCCCOC(=O)C(C)Oc1ccc(Oc2ccc(C(F)(F)F)cn2)cc1 (stereo unspecified),inactive,–
COC(=O)c1cccc(C)c1S(=O)(=O)NC(=O)Nc1nc(OCC(F)(F)F)nc(N(C)C)n1,inactive,–
CN(C)C(=O)Nc1ccc(Cl)c(Cl)c1,inactive,–
COc1nc(C)nc(NC(=O)NS(=O)(=O)c2ccccc2OCCCl)n1,inactive,–
Oc1ccc(C(c2ccc(O)cc2)C(Cl)(Cl)Cl)cc1,inactive,–
CCOC(=O)NCCOc1ccc(Oc2ccccc2)cc1,inactive,–
CCCCOC(=O)[C@@H](C)Oc1ccc(Oc2ccc(C(F)(F)F)cn2)cc1,inactive,–
CCCCCOC(=O)COc1cc(N2C(=O)C3=C(CCCC3)C2=O)c(F)cc1Cl,–,3780 nM (active)
CCOC(=O)COc1cc(-n2ncc(C(F)(F)F)c(C)c2=O)c(F)cc1Cl,–,4730 nM (active)
CCOC(=O)C(C)Oc1ccc(Oc2cnc3cc(Cl)ccc3n2)cc1 (stereo unspecified),inactive,–
CCCN(CCC)C(=O)SCC,inactive,–
CC(C)(C)[C@@H](O)[C@@H](Cc1ccc(Cl)cc1)n1cncn1,inactive,–
CSC(=O)c1cccc2nnsc12,inactive,–
c1ccc(Nc2ccccc2)cc1,inactive,–
